# High-throughput results deposited in PubChem BioAssay by National Center for Advancing Translational Sciences (NCATS).
# An excerpt weighted towards active compounds, which were near 2.6% of everything screened.
# HepG2 tox: kills HepG2 cells in TGF-b inhibitor counter-screen. HepG2 CAGA-GFP viability, ATP luminescence, 18 h. Potency, µM (series often up to 46.1 µM), hits mostly cytotoxic. 0.76% of 410,000 active. AID 588856
#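 HepG2 CAGA-GFP cells (1000/well, DMEM with 1% FBS) received compound, then TGF-beta at 500 pg/mL final, and were incubated 18 hours at 37 degrees C. Viability was read by CellTiter-Glo luminescence. Media-only wells were set as complete cell-killing and DMSO as no toxicity.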
# S2 tox: viability counter-screen for ATXN expression inhibitors; S2 cells (HEK-293 line with an ATXN2-luciferase reporter) viability, CellTiter-Fluor protease fluorescence, 24 h; Potency, µM (series often up to 56.7 µM), most hits filed as cytotoxic; 0.49% of 400,000 active; note: nearly all actives have a fitted effect of over 40% in size
# uPA surface inh: blocks generation of uPA at the cell surface; cell surface uPA generation assay, qHTS; AID 540303; 0.31% of 330,000 active; Potency, µM (series often up to 38.3 µM), actives largely listed as inhibitors; active = well fitted inhibition curve with a large enough effect; inconclusive = small, poorly fitted or top-dose-only effect; inactive = no such curve, though single readings can be large or run the other way; tested in mouse RAW 264.7 cells; note: nearly all actives have a fitted effect of over 55% in size
# Giardia killer: Giardia lamblia killing. Giardia lamblia trophozoite viability. activity change, % at 7.66 µM, hits read low. 0.15% of 340,000 active. AID 540267; in the data active = activity change below about -80%; inconclusive = between about -30% and that limit;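 note: parasites exposed to compound for two days anaerobically before the ATP read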
#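 ATP-content bioluminescence gauges trophozoite survival. Cells (100/well) receive compound and incubate anaerobically for 48 hrs at 37 deg C; detection reagent follows for 15-30 min at room temperature.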
# ATXN2 expr inh: reduces ATXN2 reporter expression in HEK-293 cells; HEK-293 ATXN2-luciferase reporter, luminescence, 24 h; Potency, µM (doses to about 57 µM), usual class: inhibitors; 0.72% of 360,000 active; note: nearly all actives have a fitted effect of over 55% in size
#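 qHTS (up to 57 uM final) was run with 24 h compound exposure of reporter cells at 37 °C. Each well was multiplexed: SteadyGlo luminescence measured ATXN2-luciferase expression after a fluorogenic Gly-Phe-AFC viability readout (25 uM final).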
# TGFb inhibitor: TGF-b pathway inhibition; HepG2 CAGA-GFP TGF-b/SMAD3 reporter, GFP fluorescence, 18 h; TGF-beta stimulated, 500 pg/mL final; Potency, µM (series often up to 46.1 µM), hits mostly inhibitors; 1.2% of 410,000 active; AID 588855; note: nearly all actives have a fitted effect of over 65% in size
#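 TGF-beta reporter screen: HEPG2 CAGA-GFP, 1% FBS, 500 pg/mL TGF-beta final, 18 h; per-cell GFP summed per well; curves fitted and categorized by class.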
# A number is an active result; n = inactive; u = inconclusive; x = no result given. Unless noted, calls come from the whole dose curve; as a rule, active = well fitted curve in the direction sought with a large enough effect; inconclusive = small, poorly fitted or top-dose-only effect, or another doubt; inactive = no such curve, though single readings can be large; an effect the other way counts as inactive or inconclusive.
SMILES,HepG2 tox,S2 tox,uPA surface inh,Giardia killer,ATXN2 expr inh,TGFb inhibitor
COc1cc(-c2nc3ccc(C)cn3c2Nc2ccc(Cl)cc2)ccc1O,15.8µM,15.8µM,x,x,u,u
CCN1C(=O)CC(c2ccccc2)N(C2CCCC2)c2nc(Nc3ccc(C(=O)NC4CCN(C)CC4)cc3OC)ncc21 (stereo not drawn),12.6µM,x,u,n,u,u
CC(Oc1ccccc1F)C(=O)NNC(=O)CC(C)c1ccccc1 (stereo not drawn),0.89µM,n,n,n,n,n
Cc1ccc(-c2csc3nc4c5ccccc5c(NCCCN(C)C)nn4c(=O)c23)cc1,14.1µM,n,n,n,n,u
CCN(CC)CCn1c(-c2ccccc2)csc1=Nc1ccccc1,n,x,x,x,u,12.6µM
CCOc1ccc(CCN2C(=S)N([C@@H](CC(C)C)CN3CCCC3CN3C(=S)NC[C@@H]3CC(C)C)C[C@@H]2Cc2ccc(O)cc2)cc1 (stereo partly drawn),n,u,n,n,u,u
CC(N)c1csc(NC(=O)Nc2cccc(C(F)(F)F)c2)n1 (stereo not drawn),20µM,u,x,x,u,u
CCCCCCCCN1[C@@H](CC(=O)O)c2cc(C(F)(F)F)ccc2S1(=O)=O,n,n,n,n,n,11.2µM
C=CCn1cc(CN2CCC(C(=O)Nc3ccc(Oc4cccnc4)cc3)CC2)c(C)n1,n,n,n,n,n,n
CC(C)N(CC(=O)Nc1ccc(Cl)cc1C(F)(F)F)C(=O)CCl,n,u,n,n,18.9µM,u
Cc1ccc(C)c(-c2nnc(NC(=O)c3ccc([N+](=O)[O-])o3)o2)c1,n,u,n,-85,u,n
Cc1ccc(S(=O)(=O)N(C)C)cc1NC(=S)NC(C)CCCC(C)C (stereo not drawn),n,n,n,n,n,18µM
COc1cc(CNc2ccc(O)cc2)cc(Br)c1OCc1ccccc1,n,n,u,n,x,22.4µM
CC(=O)CC/C=C(\C)CC/C=C(\C)CC/C=C(\C)CCC=C(C)C,x,n,x,x,n,x
Cc1cccc(OCCCCn2c(C3CC(=O)N(c4ccccc4Cl)C3)nc3ccccc32)c1 (stereo not drawn),n,n,x,x,n,u
Nc1ccc(C(=O)c2cccs2)cn1,n,n,n,n,x,n
CCN(CC)CCNC(=O)c1ccc2c(c1NCCO)C(=O)c1ccccc1C2=O,1µM,7.94µM,u,n,x,1.26µM
Cn1nc(-c2cccnc2)nc2c(=O)n(C)c(=O)nc1-2,2.82µM,x,x,-85.7,x,2.24µM
COc1cccc(CN=c2c([N+](=O)[O-])nn(-c3ccccc3C)n2O)c1,n,n,n,-108.7,n,n
CN(C)C(=S)N=Nc1[nH]c2ccccc2c1O,n,x,u,u,x,2.8µM
Cc1ccc(NC(=O)CN2CCSc3ccc(S(=O)(=O)N4CCCC4)cc32)cc1C,n,14µM,x,x,n,u
CCc1ccccc1N1CC(c2nc3ccccc3n2CCCCOc2ccccc2OC)CC1=O (stereo not drawn),n,n,x,x,n,n
COc1ccc(/C=C2/Sc3ccc(C(=O)NCCN4CCCCCC4)cc3NC2=O)cc1,12.6µM,28.2µM,n,n,x,25.1µM
CN(Cc1ccccc1)CC(O)COc1ccc(CNCc2ccc(Cl)s2)cc1 (stereo not drawn),n,u,n,n,u,12.6µM
CCCc1oc2ccc(NS(=O)(=O)c3ccc(OC)cc3)cc2c1C(=O)OCC,n,x,x,x,x,10µM
SMILES,HepG2 tox,S2 tox,uPA surface inh,Giardia killer,ATXN2 expr inh,TGFb inhibitor
COc1ccc(-c2cc3nc(C)cc(N4CCN(C(=O)c5ccco5)CC4)n3n2)cc1,n,n,x,x,n,n
COc1cc(=O)n2c(c1C(=O)NCc1ccc3c(c1)OCO3)CCN(C(=O)c1ccccc1F)CC2,x,n,x,x,x,x
OC1(c2cccnc2)CCN(Cc2ccc3c(c2)CN(Cc2ccsc2)CCO3)CC1,x,n,x,x,x,x
COc1ccc(OCC(O)CN2CCC(CN3C(=O)c4cccc5cccc(c45)C3=O)CC2)cc1 (stereo not drawn),n,u,n,n,u,u
CCN(CC)c1ccc(/C=C/c2ccnc3ccccc23)cc1,n,x,x,x,x,n
C=CCn1cc(CN2CCC(C(=O)Nc3cccc(-c4cccc(Cl)c4)c3)CC2)c(C)n1,15.8µM,u,n,n,x,u
O=C(COc1ccccc1-c1ccccc1)N/N=C/c1ccncc1,n,n,n,n,n,n
Cc1ccnc2c([N+](=O)[O-])cccc12,n,x,x,x,x,n
COc1cccc(Nc2nc(C(N)CCc3ccccc3)cs2)n1 (stereo not drawn),n,u,x,x,28µM,u
